# Rows were chosen to be rich in hits. Some 19% of all compounds tested hit in one or more screens of this group.
# DT40 TDP1 CPT – DT40-hTDP1 cell growth loss with CPT. chicken DT40 Tdp1-/-;hTDP1 cells + 20 nM CPT, ATP luminescence, 48 h. Potency, µM (titrated, usually from 46.2 µM), without a hit: top-dose activity change, negative = growth inhibition, usual class: inhibitors. 420,000 compounds, 12% hits. AID 686979; note: potency is the fitted concentration of half-maximal effect; nearly all actives have a fitted effect of over 55% in size
#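 Cell growth measured by CellTiter-Glo luminescence after a minimum 48 h, 37 C compound exposure with 20 nM CPT in Tdp1-knockout DT40 cells stably expressing hTDP1, seeded 400/well; qHTS titration format.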
# Giardia killer – kills Giardia lamblia | activity change, % at 7.66 µM, hits read low | Giardia lamblia trophozoite viability | 340,000 compounds, 0.15% hits | AID 540267; in the data active = activity change below about -80%; inconclusive = between about -30% and that limit;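 note: parasites exposed to compound for two days anaerobically before the ATP read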
#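 Giardia trophozoites, 100 cells per well, were exposed to compounds for 48 hrs at 37 deg C under anaerobic conditions; viability was then read as ATP content by bioluminescence after 15-30 min at room temperature.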
# TDP1 cell noCPT – qHTS for Inhibitors of human tyrosyl-DNA phosphodiesterase 1 (TDP1): qHTS in cells in absence of CPT. 420,000 compounds, 15% hits. DT40 Tdp1-/- hTDP1 cells, no CPT, ATP luminescence, 48 h. Potency, µM (series often up to 46.2 µM), for inactives: top-dose activity change, negative = growth inhibition, most hits filed as inhibitors; note: potency is the fitted concentration of half-maximal effect; nearly all actives have a fitted effect of over 55% in size
#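 Seeded 400 DT40-hTDP1 cells/well (vehicle DMSO, no 20 nM CPT); pinned compounds; ≥48 hr at 37 °C; CellTiter-Glo luminescence as viability measure.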
# ELG1 DNA repair – ELG1-dependent DNA repair inhibition. Potency, µM (series often up to 46.1 µM), inactives show at the highest dose activity change, negative = inhibition, hits mostly inhibitors. HEK293T ELG1-luciferase reporter, luminescence, 16 h; DNA damage induced by 5-fluorouridine. 330,000 compounds, 2.3% hits. AID 504467; note: potency is the fitted concentration of half-maximal effect; nearly all actives have a fitted effect of over 55% in size
#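 5-Fluorouridine DNA damage + compound/DMSO, 2,000 cells/well, 16 h, 37 °C/5% CO2. ONE-Glo, 30 min RT, luminescence. Readout = decrease in reporter signal.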
# TDP1 block – TDP1 (human) enzyme inhibition | Q9NUW8 | 350,000 compounds, 0.28% hits | Potency, µM (series often up to 130 µM), for inactives: at the top dose activity change, negative = inhibition, hits mostly inhibitors | recombinant TDP1, AlphaScreen DNA substrate cleavage | AID 485290; note: potency is the fitted concentration of half-maximal effect; nearly all actives have a fitted effect of over 40% in size
# Target sequence (Q9NUW8 whole entry, looked up): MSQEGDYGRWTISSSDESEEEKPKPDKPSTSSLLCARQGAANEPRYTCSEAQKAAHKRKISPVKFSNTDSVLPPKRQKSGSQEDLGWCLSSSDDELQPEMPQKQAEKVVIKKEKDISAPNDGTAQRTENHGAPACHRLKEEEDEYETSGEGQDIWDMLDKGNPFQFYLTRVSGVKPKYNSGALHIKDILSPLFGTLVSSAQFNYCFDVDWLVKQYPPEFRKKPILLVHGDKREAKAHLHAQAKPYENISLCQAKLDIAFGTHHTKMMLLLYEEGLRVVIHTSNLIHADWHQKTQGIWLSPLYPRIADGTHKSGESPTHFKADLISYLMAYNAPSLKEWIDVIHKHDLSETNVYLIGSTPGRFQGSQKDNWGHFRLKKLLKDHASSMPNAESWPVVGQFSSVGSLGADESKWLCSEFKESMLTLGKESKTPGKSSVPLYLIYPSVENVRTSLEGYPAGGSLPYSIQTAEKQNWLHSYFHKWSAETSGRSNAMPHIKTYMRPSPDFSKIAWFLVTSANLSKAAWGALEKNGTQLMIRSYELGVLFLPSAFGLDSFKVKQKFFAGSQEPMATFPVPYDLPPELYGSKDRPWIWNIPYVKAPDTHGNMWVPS
#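 Recombinant human Tdp1 (E. coli-expressed, 1 nM final) preincubated with compounds 15 min at room temperature, then 5'-biotin/3'-phosphotyrosine-FITC DNA substrate (15 nM final) added for 5 min. AlphaScreen beads (10 ug/ml final) added 10 min; cleavage lowers signal.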
# IL1B secr inh – inhibitors of inflammasome signaling (IL-1 beta secretion); THP-1 LPS/ATP IL-1B secretion, AlphaLISA, 16 h; hits give low values; activity change, % at 57.5 µM; 360,000 compounds, 4.7% hits; AID 743279; in the data active = activity change below about -50%; inconclusive = mostly about -30% to -49%
#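 THP-1 cells pretreated 1 hr with compounds (up to 57.5 uM final), then stimulated with LPS (250 ng/mL final) plus ATP (1.25 mM final); secreted IL-1B measured by AlphaLISA after 16 hr, decreased signal indicating inhibition.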
# The depositor's hits bear a star; ? = inconclusive; · = no result given; ! = not confirmed by another sample; [ ] = dose if it differs, or a comment. Unless noted, calls come from the whole dose curve; as a rule, active = well fitted curve in the direction sought with a large enough effect; inconclusive = small, poorly fitted or top-dose-only effect, or another doubt; inactive = no such curve, though single readings can be large; an effect the other way counts as inactive or inconclusive. % is set by controls: 0 for no effect and ±100 for the full control effect.
SMILES,DT40 TDP1 CPT,Giardia killer,TDP1 cell noCPT,ELG1 DNA repair,TDP1 block,IL1B secr inh
Cc1cccc(NC(=O)CCNC(=O)c2ccc(Br)cc2)c1,-6%,-13,-12%,?,8%,29
COc1cc(OC)c2ccc(=O)oc2c1C(CC(=O)N1CCOCC1)c1ccc2c(c1)OCO2 (stereo not given),-3%,18,-18%,13%,8%,2
NC(=O)c1c(NC(=O)C2CCCO2)sc2c1CCC2 (stereo not given),0%,-8,-6%,-2%,5%,-26
COc1cc(CNCCc2ccccc2)ccc1OCc1ccc(Cl)nc1,?,8,?,15%,4%,-52*
Cc1ccccc1NS(=O)(=O)c1cc2c3c(c1)C(C)C(=O)N3CCC2 (stereo not given),3%,-8,-2%,-4%,1%,5
COc1ccc(N=c2nc(-c3ccccc3)n(-c3ccc(C)cc3)s2)cc1,4.5µM*,12,3.2µM*,·,·,·
Cc1nc2ccccn2c(=O)c1NC(=O)c1ccccc1Cl,-8%,·,-17%,·,8%,·
Cn1nnnc1SCCCNCc1ccccc1OCc1ccccc1Cl,5.2µM*,-19,4.6µM*,·,1%,·
CC(C)=CCC/C(C)=C/CO/N=C1/C[C@@H](O)[C@@H](O)[C@@H]2[C@@H]3C(=O)N(Cc4ccc5c(c4)OCO5)C(=O)[C@H]3CC[C@H]12,·,·,·,·,9%[21 µM],·
Cc1nn(CCCC(=O)N2CCN(c3ccc(F)cc3)CC2)c(C)c1[N+](=O)[O-],16µM*,2,21µM*,?,1%,-24
CCc1c(C(=O)Nc2ccc(S(=O)(=O)N3CCOCC3)cc2)csc1C,23µM*,5,18µM*,-30%,4%,16
COc1ccc(N(CC(=O)Nc2ccc(S(=O)(=O)N3CCOCC3)cc2)S(=O)(=O)c2ccc(F)cc2)cc1,?,0,?,-18%,3%,-12
O=C(Nc1ccc(N2CCCC2)cc1)c1cc([N+](=O)[O-])ccc1N1CCOCC1,?,-18,23µM*,?,10%[56.1 µM],-13
Cc1cc(=O)oc2cc(OCC(=O)Nc3ccc(N4CCC(C)CC4)cc3)ccc12,?,1,?,17%,13%,-16
COc1ccc(Br)cc1CC1C(=O)Nc2ccccc21 (stereo not given),8.2µM*,·,7.3µM*,·,5%,·
Cc1ccc(CN2C(=O)N/C(=C/c3ccc(-c4ccc(C(=O)O)cc4)o3)C2=O)cc1,-11%,11,20%,-3%,22µM*,0
O=c1c2ccccc2ncn1Cc1ccccc1,18%,-10,9%,11%,6%,12
O=C(Cn1c(=O)n(Cc2ccco2)c(=O)c2oc3ccccc3c21)Nc1ccccc1,?,·,?,·,3%,·
CCC/C=C(\CCC)C(NS(=O)(=O)c1ccc(Cl)cc1)c1ccccc1 (stereo not given),·,·,·,·,-10%,·
Cc1ccccc1OCCC(=O)Nc1ccc(Cl)cc1F,-18%,-3,-16%,-4%,0%,-10
Cc1ccc(-c2nnc(Nc3cccc(C(F)(F)F)c3)c3ccccc23)cc1S(=O)(=O)N1CCOCC1,9.2µM*,·,8.2µM*,·,12%,·
C/C(CC(=O)Nc1ccc(C)c(Cl)c1)=N\NC(=O)Cc1ccccc1,-12%,-5,-28%,19%,3%,-5
CCOC(=O)C1C(c2ccc(C(=O)O)cc2)NC(=O)NC1(O)C(F)(F)F (stereo not given),2%,6,-4%,7%,1%,-9
O=C(c1ccccc1Oc1ccc(C(F)(F)F)cc1[N+](=O)[O-])N1CCOCC1,-5%,5,16%,10%,0%,9
CCC1CCc2sc(C(=O)N(C)CC(=O)Nc3ccc(N4CCOCC4)cc3)cc2C1 (stereo not given),-29%,1,?,?,·,-4
SMILES,DT40 TDP1 CPT,Giardia killer,TDP1 cell noCPT,ELG1 DNA repair,TDP1 block,IL1B secr inh
CCCCNC(=O)c1ccc2c(=O)n(Cc3ccc(OC)cc3)c(=O)[nH]c2c1,-2%,·,-18%,·,0%,·
COc1ccccc1-c1cnc(C(O)c2c(C)cc(C)cc2C)[nH]1 (stereo not given),?,·,?,·,·,19
Cc1sc2nc(C(C)Sc3n[nH]c(N)n3)[nH]c(=O)c2c1C (stereo not given),·,·,·,11%,2%,·
C=C(C)CSc1nc2sc3c(c2c(=O)n1Cc1ccccc1)CC(C)(CC)OC3 (stereo not given),?,·,12µM*,·,0%[12.3 µM],·
O=C(NCc1ccccc1)C(CCc1ccccc1)n1c(=O)c(-c2cc3ccccc3[nH]2)nc2ccccc21 (stereo not given),13µM*,·,9.2µM*,·,·,22
O=C(Nc1cccc(S(=O)(=O)N2CCCC2)c1)c1cc(=O)[nH]c2ccccc12,-21%,-4,-8%,-6%,0%[56.1 µM],14
O=[N+]([O-])c1ccc(Nc2nc(NCCN3CCOCC3)nc(Nc3ccc(Cl)cc3)n2)cc1,14µM*,·,10µM*,·,·,·
Cc1ccc(-c2nn(-c3ccccc3)cc2/C=N/O)cc1,21%,-21,-13%,-2%,·,-81*
COc1cccc(C(C)(O)c2nc(-c3cc(F)cc(F)c3)cs2)c1 (stereo not given),?,·,23µM*,·,·,-16
COCCNc1ccnc(-c2ccccc2C(F)(F)F)n1,-5%,·,-1%,·,·,·
CCCCCCCCCCCCCCC(C(=O)O)C(O)(CC(=O)OC)C(=O)O (stereo not given),10µM*,·,8.2µM*,·,8%[56.1 µM],·
CC(C)(C)c1ccc(C(=O)O)c(C(=O)c2ccccc2)c1,2%,-1,-9%,5%,2%,20
Cc1ccc(-n2ccc(=O)c(C(=O)Nc3ccc(S(=O)(=O)N4CCOCC4)cc3)n2)cc1,-5%,-10,-11%,0%,3%,-10
CCC[C@@H]1CCCO[C@@](C(=O)NCc2ccc(S(C)(=O)=O)cc2)(C(F)(F)F)C1,29µM*,0,?,·,9%,-8
CCOc1cc(C(=O)N(CC)CC(=O)Nc2c(F)cccc2F)ccc1OCC(=O)N1CCCCC1,-15%,3,8%,13%,10%[0.505 µM],-4
CCc1ccc(CN(Cc2ccco2)C(=O)COc2ccccc2Cl)cc1,?,·,23µM*,·,-2%,·
CCOc1cccc(CNc2ccc(O)cc2)c1OCc1ccc(Cl)cc1Cl,15µM*,21,21µM*,?,4%,?
Cn1c(=O)[nH]c2cc(-c3noc(-c4ccc(C#N)cc4)n3)ccc21,-3%,·,-1%,·,8%,·
COc1ccc(Cl)cc1NC(=O)CN(C)CC(=O)Nc1c(C)n(C)n(-c2ccccc2)c1=O,?,2,?,18µM*,2%,-23
COc1ccc2oc(C(=O)OCC(=O)NCc3ccccc3OC)c(C)c2c1,-1%,-20,?,?,-12%,35

# Assay outcomes deposited in PubChem BioAssay by National Center for Advancing Translational Sciences (NCATS).
